In PubChem BioAssay:
“And” between values parts separate entries of the source, which are not always exact repeats. Equal entries are not always repeated. The source made the active and inactive calls. No rule for the calls is given here.

Assay: liver-stage malaria parasite load reduction – cell-based, known kinase inhibitor set, luminescence, hepatoma host viability (AID 624392);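 also: infected cells incubated roughly two days before readout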
Details: Plasmodium liver stage in hepatoma cells, luciferase luminescence, concentration not given here; liver cell % of control: measured here: host liver cell viability; parasite % of control: stronger effect = lower value

Row | Compound | liver cell % of control | parasite % of control
1 | Cc1cc(-c2ccco2)cc(C)c1/C=C/c1cncc(-c2nn[nH]n2)c1 | 90.5% | 119% (inactive)
2 | Cc1ccc(Nc2ccnc(Nc3cccc(C(N)=O)c3)n2)cc1O | 103% | 259% (inactive)
3 | Clc1ccc(CNc2nccc(-c3cnn4ncccc34)n2)cc1 | 78.2% | 176% (inactive)
4 | CCn1c(-c2nonc2N)nc2c(C#CC(C)(C)O)ncc(OC3CCNCC3)c21 | 78% | 13.9% (active)
5 | O/N=C1/CCc2cc(-c3nc(C4CCNCC4)[nH]c3-c3ccncc3)ccc21 | 105% | 174% (inactive)
6 | COc1cccc(-n2ncc3c(N/N=C/c4cccc(F)c4)ncnc32)c1 | 106% | 81% (inactive)
7 | CCCN1CCC(Oc2cc(Nc3nc(Nc4cccc(F)c4C(N)=O)c4cc[nH]c4n3)c(OC)cc2Cl)CC1 | 60.5% | 168% (inactive)
8 | CCOc1nccc2c1nc(-c1nonc1N)n2CC | 107% | 176% (inactive)
9 | CCn1c(-c2nonc2N)nc2ccc(F)cc21 | 98% | 113% (inactive)
10 | COc1cc(/C=N/Nc2ncnc3c2cnn3Cc2ccccc2)ccc1O | 94.9% | 99.3% (inactive)
11 | NS(=O)(=O)c1ccc(N=Cc2c(O)[nH]c3ccc4ncsc4c23)cc1 | 60.5% and 61.1% | 165% (inactive) and 378% (inactive)
12 | COc1cc2c(cc1Nc1nc(Nc3ccsc3C(N)=O)c3cc[nH]c3n1)N(C(=O)CN(C)C)CCC2(C)C | 67.7% | 290% (inactive)
13 | c1cnn2ncc(-c3ccnc(NCCCN4CCOCC4)n3)c2c1 | 91.2% | 426% (inactive)
